# Shown is part of a subset that was picked to be rich in the strongest signals.
# B1: MIC2 (Toxoplasma gondii), S8F9G8 (protein)
# chain: MRLQREAVFGLMFACGMWMWPSEVAGGGWSIVDALRKRYDTSRGGDANGVDTSGVEDVIQSESAIGAAEGCTNQLDICFLIDSSGSIGIQNFRLVKQFLHTFLMVLPIGPEEVNNAVVTYSTDVHLQWDLQSPNAVDKQLAAHAVLDMPYKKGSTNTSDGLKACKQILFTGSRPGREHVPKLVIGMTDGESDSDFRTVRAAKEIRELGGIVTVLAVGHYVKHSECRSMCGCSGTSDDDSPCPLYLRADWGQLATAIKPMLKEVCKTLPQDAICSDWSAWSPCSVSCGDGSQIRTRTEVSAPQPGTPTCPDCPAPMGRTCVEQGGLEEIRECSAGVCAVDAGCGVWGEWSAWSASCGNATRKRERTRYNDPPPQGAGRRCENQDPPVLQEQTEEATLAPCITIPPTPPEWAAWSDCTVTCGGGNRHRVRNALPPGLGSQNGESDESLVSKLWPGTDLRQEEACNTSPCPINATCGQFEEWSTCSVSCGGGLKTRSRNPWNEDQQHGGLSCEQQHPGGRTETITCNPQACPVDERPGEWAEWGECSVTCGDGVRERRRGKSLVEAKFGGRTIDQQNEALPEDLKIKNVEYEPCSYPACGASCTYVWSDWNKCVCPMGYQARHAAVKFDYRNKPCDLPTFETKACSCGETNPVPSEGTTPGAPGATGPEQPNQRPLPEGSDENETPTNEEGEQSKKESGSGIAGAIAGGVIGGLILLGAAGGASYHYYLSSSVGSPSAEIEYEADDGATKVVMEEEKETLVPVDDDSDMWME
# Key:
# Experiment in all cases: glycan array binding signal (z-score within array); higher = stronger binding
# Details in all cases: glycan notation: IUPAC condensed, linker removed
# Fuc(a1-2)Gal(b1-3)GlcNAc = biological target: Fuc(a1-2)Gal(b1-3)GlcNAc
# Method in brief: (§1)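 Glycan array data came from 3228 arrays in the Consortium for Functional Glycomics database, and only arrays with an available protein sequence were kept. Glycan names were put into IUPAC-condensed notation, and columns mapping to the same glycan were averaged. The binding signal is a within-array Z-score, averaged across arrays of one protein sequence run at different concentrations or buffers and across linkers. A negative Z-score can be read as non-binding.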
# [1] = biological target: Fuc(a1-2)Gal(b1-3)GlcNAc(b1-3)Gal(b1-4)Glc
# Method in brief: as §1
# [2] = biological target: Fuc(a1-2)[GalNAc(a1-3)]Gal(b1-4)GlcNAc(b1-3)Gal(b1-4)GlcNAc
# Method in brief: as §1
# Fuc(a1-3)GlcNAc = biological target: Fuc(a1-3)GlcNAc
# Method in brief: as §1
# [3] = biological target: Fuc(a1-3)[Gal3S(b1-4)]GlcNAc6S
# Method in brief: as §1
# Fuc(b1-3)GlcNAc = biological target: Fuc(b1-3)GlcNAc
# Method in brief: as §1
# [4] = biological target: Gal(b1-3)[Fuc(a1-4)]GlcNAc(b1-3)Gal(b1-3)[Fuc(a1-4)]GlcNAc
# Method in brief: as §1
# [5] = biological target: Gal(b1-3)[Fuc(a1-4)]GlcNAc(b1-3)Gal(b1-4)[Fuc(a1-3)]GlcNAc
# Method in brief: as §1
# [6] = biological target: Gal(b1-4)GlcNAc(b1-2)Man(a1-6)[GlcNAc(b1-2)Man(a1-3)]Man(b1-4)GlcNAc(b1-4)GlcNAc
# Method in brief: as §1
# [7] = biological target: Gal3S(b1-4)[Fuc(a1-3)]Glc6S
# Method in brief: as §1
# Gal3S4S(b1-4)GlcNAc = biological target: Gal3S4S(b1-4)GlcNAc
# Method in brief: as §1
# Gal3S6S(b1-4)GlcNAc6S = biological target: Gal3S6S(b1-4)GlcNAc6S
# Method in brief: as §1
# Gal4S(b1-4)GlcNAc = biological target: Gal4S(b1-4)GlcNAc
# Method in brief: as §1
# [8] = biological target: GlcNAc(a1-4)Gal(b1-4)GlcNAc(b1-3)Gal(b1-4)Glc
# Method in brief: as §1
# [9] = biological target: GlcNAc(a1-4)Gal(b1-4)GlcNAc(b1-3)Gal(b1-4)[Fuc(a1-3)]GlcNAc(b1-3)Gal(b1-4)[Fuc(a1-3)]GlcNAc
# Method in brief: as §1
# [10] = biological target: GlcNAc(b1-2)Man(a1-3)[GlcNAc(b1-2)Man(a1-6)]Man(b1-4)GlcNAc(b1-4)[Fuc(a1-6)]GlcNAc
# Method in brief: as §1
# [11] = biological target: GlcNAc(b1-4)GlcNAc(b1-4)GlcNAc(b1-4)GlcNAc(b1-4)GlcNAc(b1-4)GlcNAc
# Method in brief: as §1
# Kdn(a2-3)Gal(b1-3)GlcNAc = biological target: Kdn(a2-3)Gal(b1-3)GlcNAc
# Method in brief: as §1
# [12] = biological target: Man(a1-2)Man(a1-3)[Man(a1-2)Man(a1-6)]Man
# Method in brief: as §1
# [13] = biological target: Man(a1-2)Man(a1-3)[Man(a1-2)Man(a1-6)]Man(a1-6)[Man(a1-2)Man(a1-2)Man(a1-3)]Man(b1-4)GlcNAc(b1-4)GlcNAc
# Method in brief: as §1
# [14] = biological target: Neu5Ac(a2-3)Gal(b1-3)GalNAc(b1-3)Gal(a1-4)Gal(b1-4)Glc
# Method in brief: as §1
# [15] = biological target: Neu5Ac(a2-3)Gal(b1-4)GlcNAc
# Method in brief: as §1
# [16] = biological target: Neu5Ac(a2-3)Gal(b1-4)[Fuc(a1-3)]GlcNAc(b1-6)[Gal(b1-3)]GalNAc
# Method in brief: as §1
# [17] = biological target: Neu5Ac(a2-3)[GalNAc(b1-4)]Gal(b1-4)Glc
# Method in brief: as §1
# [18] = biological target: Neu5Ac(a2-3)[GalNAc(b1-4)]Gal(b1-4)GlcNAc(b1-3)GalNAc
# Method in brief: as §1
# Neu5Ac(b2-6)GalNAc = biological target: Neu5Ac(b2-6)GalNAc
# Method in brief: as §1
binder,measurement,setting,value
B1,glycan array binding signal (z-score),Fuc(a1-2)Gal(b1-3)GlcNAc,-0.642
same,glycan array binding signal (z-score),[1],-0.779
same,glycan array binding signal (z-score),[2],-0.814
same,glycan array binding signal (z-score),Fuc(a1-3)GlcNAc,-0.671
same,glycan array binding signal (z-score),[3],3.68
same,glycan array binding signal (z-score),Fuc(b1-3)GlcNAc,0.622
same,glycan array binding signal (z-score),[4],-0.718
same,glycan array binding signal (z-score),[5],0.177
same,glycan array binding signal (z-score),[6],-0.816
same,glycan array binding signal (z-score),[7],4.19
same,glycan array binding signal (z-score),Gal3S4S(b1-4)GlcNAc,3.35
same,glycan array binding signal (z-score),Gal3S6S(b1-4)GlcNAc6S,3.06
same,glycan array binding signal (z-score),Gal4S(b1-4)GlcNAc,-0.874
same,glycan array binding signal (z-score),[8],-0.113
same,glycan array binding signal (z-score),[9],3.35
same,glycan array binding signal (z-score),[10],4
same,glycan array binding signal (z-score),[11],0.267
same,glycan array binding signal (z-score),Kdn(a2-3)Gal(b1-3)GlcNAc,-0.014
same,glycan array binding signal (z-score),[12],-0.278
same,glycan array binding signal (z-score),[13],0.876
same,glycan array binding signal (z-score),[14],0.008
same,glycan array binding signal (z-score),[15],0.221
same,glycan array binding signal (z-score),[16],3.24
same,glycan array binding signal (z-score),[17],0.279
same,glycan array binding signal (z-score),[18],1.93
same,glycan array binding signal (z-score),Neu5Ac(b2-6)GalNAc,-0.725

# — the supplement of paper PMC8728848
